Results on five molecules are retold here after PubChem BioAssay.

Assay [1] has as its system Plasmodium falciparum Sir2 (PF13_0152, Sir2A). Briefly: Plasmodium falciparum Sir2A binding compounds – biochemical, small-molecule microarray, 635 nm fluorescence, primary screen (AID 1098).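 Also: score merges spot fluorescence intensity with its signal-to-noise ratio.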 As to conditions: fluorescence 635 nm, higher = more signal.
A short description of assay [2]: probe aDKK1 binding to arrayed compounds – biochemical, biotinylated probe, 635/667 nm fluorescence, primary screen (AID 1099).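 Also: score merges 667nm spot fluorescence with signal to noise across triplicate slides.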 As to conditions: small-molecule microarray, higher = more signal.
Assay [3] can be described thus: probe aCHRDL2 binding to arrayed compounds – biochemical, biotinylated probe, 635/667 nm fluorescence, primary screen (AID 1100). As to conditions: small-molecule microarray, higher = more signal.
Assay [4] is described as follows: change in splice reporter luminescence, either direction, cell-based, HEK293, spliceosome inhibition project, primary screen (AID 1101).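 Also: HEK293 cells carrying a splicing-competent luciferase reporter gene; test concentration not given here.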 To be noted: HEK293 splicing luciferase reporter, 24 h, higher = more signal, called active from +8 up or from −8 down. (Reporter assays use an easily measured gene product as a stand-in for the process of interest.)
The target in assay [5] is Fibroblast growth factor 10 (Homo sapiens) (UniProt O15520). Nature of the assay: compounds binding fibroblast growth factor 10 – biochemical, small-molecule microarray, 635 nm fluorescence, primary screen (AID 1102). As to conditions: FGF10 binding, fluorescence 635 nm, higher = more signal.
In assay [6] the test system is glycogen synthase kinase-3 (GSK3A per assay name; protocol says GSK3B). Nature of the assay: compounds binding glycogen synthase kinase-3 – biochemical, small-molecule microarray, 635 nm fluorescence, GSK3A, primary screen (AID 1103). Also: the record names both GSK3A and GSK3B. As to conditions: fluorescence 635 nm, higher = more signal.
Assay [7] concerns the target Epidermal growth factor receptor (Homo sapiens) (UniProt P00533). Nature of the assay: compounds binding epidermal growth factor receptor – biochemical, small-molecule microarray, 635 nm fluorescence, primary screen (AID 1104).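 Also: score merges 667 nm emission intensity with spot signal to noise over triplicate slides.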 To be noted: EGFR binding, higher = more signal.
Assay [8] concerns the target Follistatin-related protein 3 (Homo sapiens) (UniProt O95633). Nature of the assay: compounds binding follistatin-related protein 3 – biochemical, small-molecule microarray, 635 nm fluorescence, primary screen (AID 1105).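 Also: score merges emission near 667 nm and signal to noise per printed spot across three slides.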 As to conditions: FSTL3 binding, higher = more signal.
For assay [9], the target named is Dickkopf-related protein 1 (Homo sapiens) (UniProt O94907). Nature of the assay: small molecules binding DKK1 protein – biochemical, small-molecule microarray, 635 nm fluorescence scan, primary screen (AID 1106).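 Also: score merges emission near 667 nm with signal to noise over three replicate slides.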 As to conditions: higher = more signal.
For assay [10], the system named is Inhibin beta A chain (activin A). Nature of the assay: small molecules binding activin A – biochemical, small-molecule microarray, 635 nm fluorescence scan, primary screen (AID 1107).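 Also: mouse activin A protein probed at 4.33 µg/mL on printed slides; score merges bound-protein fluorescence near 667 nm with spot signal-to-noise.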 As to conditions: INHBA, higher = more signal.
The subject of assay [11] is Human papillomavirus type 1a protein E7 (residues 44-93). Nature of the assay: small molecules binding HPV E7 44-93 – biochemical, small-molecule microarray, residues 44-93, 635 nm fluorescence, primary screen (AID 1108).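 Also: E7 fragment applied at 1 µg/mL in TBST for 1 h at 4 C; score combines spot fluorescence with its signal to noise ratio.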 To be noted: fluorescence 635 nm, higher = more signal.
A short description of assay [12]: hepatitis C replication reporter changes, two-sided – Huh7 cells, luciferase reporter, HCV replication inhibitor project, primary screen (AID 1109).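 Also: huh7 hepatoma cells harbouring a luciferase neomycin HCV replicon reporter; luciferase luminescence as measure of HCV replicon replication; test concentration not given here.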 As to conditions: Huh7 HCV replicon luciferase reporter, 48 h; higher = more signal.
Assay [13] addresses Left-right determination factor 2 (Homo sapiens) (UniProt O00292). Briefly: small molecules binding LEFTY2 protein – biochemical, small-molecule microarray, 635 nm fluorescence scan, primary screen (AID 1110). As to conditions: higher = more signal.
Assay [14] deals with Calmodulin-1 (Homo sapiens) (UniProt P0DP23). Nature of the assay: small molecules binding calmodulin-1 with EGTA – biochemical, small-molecule microarray, Cy5-labelled CALM1, profiling panel (AID 1111).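 Also: labelled calmodulin applied in Tris saline Tween buffer holding calcium plus EGTA and DTT.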 To be noted: Cy5-CALM1 binding fluorescence, higher = more signal.
Assay [15] shares this target. Nature of the assay: small molecules binding Ca-loaded calmodulin-1 – biochemical, small-molecule microarray, Cy5-labelled CALM1, plus calcium, artefact control for SMM control-protein annotation, profiling panel (AID 1112).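 Also: score merges spot fluorescence with signal to noise from triplicate slides.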 As to conditions: Cy5-CALM1 binding fluorescence, higher = more signal.
Assay [16] in a line: probe aWnt5a binding to arrayed compounds – biochemical, biotinylated probe, 635/667 nm fluorescence, primary screen (AID 1113).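 Also: score merges 667 nm fluorescence intensity with signal-to-noise per printed feature.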 As to conditions: small-molecule microarray, higher = more signal.
Assay [17] can be described thus: probe aShh binding to arrayed compounds – biochemical, biotinylated probe, 635/667 nm fluorescence, primary screen (AID 1114).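 Also: probe is biotin-labelled aShh protein from a stem cell growth factor screen; measures binding of labelled protein to compounds printed on the slide; score merges feature fluorescence at 667 nm with signal-to-noise.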 To be noted: small-molecule microarray, higher = more signal.
Assay [18] is described as follows: probe aNog binding to arrayed compounds – biochemical, biotinylated probe, 635/667 nm fluorescence, primary screen (AID 1115).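 Also: probe is biotinylated aNog protein used at 0.15 µg/mL for 1 h at 4 C; z-score combines 667 nm fluorescence of each spot with its signal to noise.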 To be noted: small-molecule microarray, higher = more signal.
Assay [19] addresses Torsin-1A-interacting protein 1 (Homo sapiens) (UniProt Q5JTV8). Nature of the assay: compound microarray binding of lysate hLAP1 – cell lysate, small-molecule microarray, COS7 lysate, 635/667 nm fluorescence, primary screen (AID 1116). As to conditions: 635 nm fluorescence, higher = more signal.
Assay [20] deals with Alpha-bungarotoxin (Bungarus multicinctus) (UniProt P60615). Briefly: compounds binding labelled alpha-BTX control protein – biochemical, small-molecule microarray, Alexa647 label, 635/667 nm fluorescence, artefact control for SMM control protein annotation, profiling panel (AID 1117). To be noted: alpha-BTX-A647 binding fluorescence, higher = more signal.

Activity calls are given as the source filed them.

Sequence of Fibroblast growth factor 10 (Homo sapiens) (O15520 whole entry, looked up): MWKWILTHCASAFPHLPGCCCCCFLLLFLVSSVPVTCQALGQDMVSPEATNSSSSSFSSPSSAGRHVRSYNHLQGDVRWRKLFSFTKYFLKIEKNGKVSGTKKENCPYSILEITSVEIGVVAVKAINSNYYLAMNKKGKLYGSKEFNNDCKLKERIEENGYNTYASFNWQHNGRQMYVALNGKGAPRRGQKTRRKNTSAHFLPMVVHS
Sequence of Follistatin-related protein 3 (Homo sapiens) (O95633 whole entry, looked up): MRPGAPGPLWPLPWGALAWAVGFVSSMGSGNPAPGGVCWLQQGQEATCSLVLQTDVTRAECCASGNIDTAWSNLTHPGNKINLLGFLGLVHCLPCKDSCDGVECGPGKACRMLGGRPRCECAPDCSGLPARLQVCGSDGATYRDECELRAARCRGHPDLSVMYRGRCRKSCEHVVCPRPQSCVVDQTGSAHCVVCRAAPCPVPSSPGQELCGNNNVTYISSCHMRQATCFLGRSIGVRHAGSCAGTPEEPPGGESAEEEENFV
Sequence of Alpha-bungarotoxin (Bungarus multicinctus) (P60615 whole entry, looked up): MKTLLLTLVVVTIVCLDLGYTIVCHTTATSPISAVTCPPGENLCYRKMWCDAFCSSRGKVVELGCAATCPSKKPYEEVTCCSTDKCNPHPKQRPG
Sequence of Dickkopf-related protein 1 (Homo sapiens) (O94907 whole entry, looked up): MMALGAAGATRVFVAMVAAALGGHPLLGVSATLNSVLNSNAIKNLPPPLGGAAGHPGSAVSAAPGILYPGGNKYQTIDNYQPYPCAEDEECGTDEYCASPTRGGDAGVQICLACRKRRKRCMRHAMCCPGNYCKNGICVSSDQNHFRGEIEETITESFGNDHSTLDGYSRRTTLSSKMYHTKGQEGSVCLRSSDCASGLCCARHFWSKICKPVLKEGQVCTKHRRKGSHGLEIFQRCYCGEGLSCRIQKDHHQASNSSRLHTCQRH
Sequence of Epidermal growth factor receptor (Homo sapiens) (P00533 whole entry, looked up): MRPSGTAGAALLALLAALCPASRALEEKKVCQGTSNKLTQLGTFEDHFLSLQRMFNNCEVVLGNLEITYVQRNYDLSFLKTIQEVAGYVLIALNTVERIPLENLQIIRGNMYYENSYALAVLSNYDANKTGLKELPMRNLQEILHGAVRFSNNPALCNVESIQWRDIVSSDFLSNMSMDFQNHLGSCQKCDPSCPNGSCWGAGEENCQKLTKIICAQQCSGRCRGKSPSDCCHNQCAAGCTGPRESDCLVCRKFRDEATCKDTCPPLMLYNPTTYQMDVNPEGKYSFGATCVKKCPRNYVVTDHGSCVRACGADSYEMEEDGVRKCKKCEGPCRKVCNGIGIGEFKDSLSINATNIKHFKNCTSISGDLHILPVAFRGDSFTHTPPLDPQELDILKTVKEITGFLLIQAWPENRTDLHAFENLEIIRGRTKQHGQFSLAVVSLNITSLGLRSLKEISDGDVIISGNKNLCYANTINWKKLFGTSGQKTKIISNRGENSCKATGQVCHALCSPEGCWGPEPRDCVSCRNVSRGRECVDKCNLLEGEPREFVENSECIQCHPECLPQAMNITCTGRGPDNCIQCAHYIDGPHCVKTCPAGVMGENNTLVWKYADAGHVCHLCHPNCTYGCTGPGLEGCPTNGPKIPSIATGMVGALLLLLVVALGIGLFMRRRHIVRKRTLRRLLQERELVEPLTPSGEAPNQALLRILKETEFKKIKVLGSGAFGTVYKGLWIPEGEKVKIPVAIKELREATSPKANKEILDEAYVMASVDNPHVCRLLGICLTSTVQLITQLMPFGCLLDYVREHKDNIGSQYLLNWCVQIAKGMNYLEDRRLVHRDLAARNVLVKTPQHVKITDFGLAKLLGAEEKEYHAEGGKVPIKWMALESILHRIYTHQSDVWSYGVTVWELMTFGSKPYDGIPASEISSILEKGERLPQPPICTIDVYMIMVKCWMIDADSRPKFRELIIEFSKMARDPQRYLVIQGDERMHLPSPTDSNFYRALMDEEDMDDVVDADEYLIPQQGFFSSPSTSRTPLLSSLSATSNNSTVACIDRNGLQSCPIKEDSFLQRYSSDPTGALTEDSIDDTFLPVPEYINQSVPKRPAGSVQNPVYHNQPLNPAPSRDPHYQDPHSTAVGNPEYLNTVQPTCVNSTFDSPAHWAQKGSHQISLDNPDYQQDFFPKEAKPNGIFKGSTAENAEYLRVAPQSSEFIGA
Sequence of Torsin-1A-interacting protein 1 (Homo sapiens) (Q5JTV8 whole entry, looked up): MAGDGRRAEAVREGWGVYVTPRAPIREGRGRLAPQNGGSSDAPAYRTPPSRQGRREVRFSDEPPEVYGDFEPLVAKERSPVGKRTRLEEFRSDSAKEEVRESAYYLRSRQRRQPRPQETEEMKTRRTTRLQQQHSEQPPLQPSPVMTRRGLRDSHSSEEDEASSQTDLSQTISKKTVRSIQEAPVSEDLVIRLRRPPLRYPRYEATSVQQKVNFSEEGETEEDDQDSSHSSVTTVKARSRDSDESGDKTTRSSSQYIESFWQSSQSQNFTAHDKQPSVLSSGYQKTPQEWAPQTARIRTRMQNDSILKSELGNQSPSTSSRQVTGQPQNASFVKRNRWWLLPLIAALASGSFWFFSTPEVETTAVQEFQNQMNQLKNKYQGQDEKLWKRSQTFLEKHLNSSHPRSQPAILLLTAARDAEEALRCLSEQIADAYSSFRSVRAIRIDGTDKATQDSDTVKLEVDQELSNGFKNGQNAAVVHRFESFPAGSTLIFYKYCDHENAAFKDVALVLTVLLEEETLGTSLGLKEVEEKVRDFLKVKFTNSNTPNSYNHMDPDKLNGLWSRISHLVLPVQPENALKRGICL
Sequence of Left-right determination factor 2 (Homo sapiens) (O00292 whole entry, looked up): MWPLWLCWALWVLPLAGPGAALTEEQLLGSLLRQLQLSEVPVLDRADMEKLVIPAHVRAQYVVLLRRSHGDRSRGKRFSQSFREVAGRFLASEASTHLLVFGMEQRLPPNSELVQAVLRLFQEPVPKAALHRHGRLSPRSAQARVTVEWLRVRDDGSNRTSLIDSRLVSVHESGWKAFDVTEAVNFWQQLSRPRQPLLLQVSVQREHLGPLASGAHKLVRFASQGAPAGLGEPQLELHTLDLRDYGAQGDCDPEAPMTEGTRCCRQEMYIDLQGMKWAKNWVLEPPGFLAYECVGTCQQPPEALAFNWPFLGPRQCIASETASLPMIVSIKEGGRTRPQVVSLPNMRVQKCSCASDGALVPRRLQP

For the molecule `C=C(C(=O)CC[C@H](OC(=O)c1cccnc1)c1cccc(OCCO)c1)C(C)C`, the composite z-score in assay [1] was 1.24; in assay [2], -0.061; in [3], 0.125; in [5] it was -0.64; in assay [6], -0.418; in assay [7], -0.792. For the same molecule, the composite z-score in [8] was -1.05; in assay [9], -0.878; in [10], 1.16; in assay [11], 0.074; in [13] it was -0.507; in [14] it was -1.21. Further, the composite z-score in assay [15] was -1.58; in [16], -0.124; in assay [17], 0.0952; in assay [18] it was 0.151; in [19], 0.307; in [20] it was -0.0234. In addition, the z-score in [4] was 1.76 (inactive); in [12], -3.63.
As for `CC(C)CNC(=O)[C@@H]1c2ccccc2C(=O)N(Cc2cc(F)cc(C(F)(F)F)c2)[C@H]1c1ccc(CO)cc1`, the composite z-score in assay [1] is 0.311; in assay [2], 0.806; in [3], 1.01; in assay [5], 0.301; in assay [6], 0.13; in assay [7] it was -0.315. The composite z-score is 0.328 in [8]; 0.258 in [9]; 0.669 in assay [10]; -0.0365 in assay [11]; -0.0784 in assay [13]; 0.0981 in assay [14]. Besides, the composite z-score was -0.025 in assay [15]; -0.0459 in assay [16]; 0.0639 in [17]; -0.579 in assay [18]; 0.662 in [19]; -0.694 in assay [20]. In addition, the z-score in assay [4] was -0.621 (inactive); in assay [12] it was -0.604.
On to `COCCCNC(=O)[C@]1(Cc2ccccc2N=[N+]=[N-])N=C(c2ccc(OCCCO)cc2)O[C@@H]1c1ccccc1N=[N+]=[N-]`, for which the composite z-score in assay [1] was 0.707; in assay [2], 0.609; in assay [3], 0.942; in [5] it was 0.955; in assay [6], 0.353; in [7], -0.287. In addition, the composite z-score in assay [8] is 0.219; in assay [9], -0.589; in assay [10], 0.738; in assay [11], 1.43; in assay [13] it was -0.282; in assay [14] it was 1.72. For the same molecule, the composite z-score in [15] was 0.785; in [16] it was 0.14; in [17] it was 0.0556; in [18], -0.312; in assay [19], -0.0819; in assay [20], 0.955. Moreover, the z-score in assay [4] was 1.93 (inactive); in assay [12] it was -3.31.
For `COCCOC(=O)N1C(=O)[C@@]2(c3cc(C#CCC(C(=O)OC)C(=O)OC)ccc31)[C@H](c1ccc(OCCO)cc1)N1[C@H](c3ccccc3)[C@H](c3ccccc3)OC(=O)[C@H]1[C@@H]2C(=O)N1CCN(c2ncccn2)CC1`, the composite z-score in assay [1] was found to be 1.36; in assay [2] it was 0.0926; in assay [3] it was 0.233; in assay [5], 0.994; in assay [6], 1.07; in [7], 0.517. Also, the composite z-score in assay [8] was 1.45; in assay [9] it was 0.637; in [10], 0.109; in assay [11], 1.17; in assay [13], 0.603; in [14] it was 1.41. The composite z-score in assay [15] was 0.377; in assay [16], -0.0236; in assay [17], 0.184; in assay [18] it was 0.363; in assay [19], 1.33; in assay [20] it was 1.85. Further, the results for the z-score in assay [4] and in [12] were -0.0387 (inactive) and -1.46, respectively.
With `COCCCNC(=O)[C@@H]1c2ccccc2C(=O)N(Cc2ccccc2C(F)(F)F)[C@H]1c1ccc(CO)cc1`, the composite z-score was 1.58 in [1]; 0.484 in assay [2]; 0.879 in assay [3]; -0.0537 in [5]; 0.575 in assay [6]; -0.222 in assay [7]. Also, the composite z-score in assay [8] is -0.582; in assay [9] it was -0.595; in assay [10], 0.923; in [11], 0.367; in assay [13], -0.431; in assay [14], -0.119. For the same molecule, the composite z-score in [15] was 0.423; in [16], -0.152; in [17] it was -0.266; in [18] it was 0.265; in [19] it was 0.612; in [20], -0.295. Besides, the z-score in [4] was 0.354 (inactive); in assay [12] it was -0.469.
